Results taken from PubChem BioAssay AID1159580 (chemical genetic matrix, 2015).
Values joined by “and” are separate entries in the source; they are usually repeats but may differ in a detail not shown here. Equal entries are not always repeated. About 2,000 (36%) of roughly 5,500 compounds were called active. Another 18% or so got no clear call; they are omitted. Rule as the data show it: active = normalized growth mostly below about 0.91 (no sharp cut-off); inconclusive = no clear call, values can overlap the other calls; inactive = mostly above about 0.92. The list shows a part of the results.

Test: chemical genetic growth profiling, strain panel (AID 1159580);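 also: tested at 20 µM; growth read once vehicle control cultures reached saturation at 30 °C; 1 = growth at the plate median or of vehicle wells; lower values mean less growth of the strain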
Details: growth OD

Measured: normalized growth

CS(=O)(=O)Nc1ccc([N+](=O)[O-])cc1Oc1ccccc1
inactive: S. cerevisiae deletion strains, locus YJR066W, strain TOR1, stronger effect = lower value 0.962 | S. cerevisiae deletion strains, locus YJR075W, strain HOC1, stronger effect = lower value 1 | S. cerevisiae deletion strains, locus YKL009W, strain mrt4, stronger effect = lower value 0.944 | S. cerevisiae deletion strains, locus YKL068W, stronger effect = lower value 0.988 | S. cerevisiae deletion strains, locus YKL085W, strain MDH1 (second series), stronger effect = lower value 0.99 | S. cerevisiae deletion strains, locus YKL085W, strain MDH1, stronger effect = lower value 0.99 | S. cerevisiae deletion strains, locus YKL160W, strain elf1, stronger effect = lower value 0.987 | S. cerevisiae deletion strains, locus YKL190W, strain CNB1, stronger effect = lower value 0.983 | S. cerevisiae deletion strains, locus YKR001C, strain vps1, stronger effect = lower value 0.938 | S. cerevisiae deletion strains, locus YKR026C, strain gcn3, stronger effect = lower value 0.987 | S. cerevisiae deletion strains, locus YKR091W, strain srl3, stronger effect = lower value 0.993 | S. cerevisiae deletion strains, locus YLL001W, strain dnm1, stronger effect = lower value 0.975 | S. cerevisiae deletion strains, locus YLL026W, stronger effect = lower value 0.993 | S. cerevisiae deletion strains, locus YLL041C, strain sdh2, stronger effect = lower value 0.995 | S. cerevisiae deletion strains, locus YLR027C, strain aat2, stronger effect = lower value 1 | S. cerevisiae deletion strains, locus YLR039C, strain RIC1, stronger effect = lower value 0.839 | S. cerevisiae deletion strains, locus YLR058C, strain SHM2, stronger effect = lower value 0.966 | S. cerevisiae deletion strains, locus YLR102C, strain apc9, stronger effect = lower value 0.984 | S. cerevisiae deletion strains, locus YLR113W, strain HOG1, stronger effect = lower value 1.03 | S. cerevisiae deletion strains, locus YLR221C, strain rsa3, stronger effect = lower value 0.994 | S. cerevisiae deletion strains, locus YLR258W, strain gsy2, stronger effect = lower value 0.988 | S. cerevisiae deletion strains, locus YLR262C, strain YPT6 (second series), stronger effect = lower value 0.889 | S. cerevisiae deletion strains, locus YLR262C, strain YPT6, stronger effect = lower value 0.75 | S. cerevisiae deletion strains, locus YLR268W, strain sec22, stronger effect = lower value 0.958 | S. cerevisiae deletion strains, locus YLR320W, strain mms22, stronger effect = lower value 0.994 | S. cerevisiae deletion strains, locus YLR330W, strain CHS5, stronger effect = lower value 0.993 | S. cerevisiae deletion strains, locus YLR342W, strain FKS1 (second series), stronger effect = lower value 1.08 | S. cerevisiae deletion strains, locus YLR342W, strain FKS1, stronger effect = lower value 0.997 | S. cerevisiae deletion strains, locus YLR357W, strain rsc2, stronger effect = lower value 0.986 | S. cerevisiae deletion strains, locus YLR370C, strain arc18, stronger effect = lower value 0.999 | S. cerevisiae deletion strains, locus YLR371W, strain rom2, stronger effect = lower value 0.984 | S. cerevisiae deletion strains, locus YLR384C, strain iki3, stronger effect = lower value 0.991 | S. cerevisiae deletion strains, locus YLR418C, strain cdc73, stronger effect = lower value 1.01 | S. cerevisiae deletion strains, locus YML016C, strain PPZ1, stronger effect = lower value 0.989 | S. cerevisiae deletion strains, locus YML032C, strain rad52, stronger effect = lower value 0.958 | S. cerevisiae deletion strains, locus YML120C, strain ndi1, stronger effect = lower value 0.993 | S. cerevisiae deletion strains, locus YML124C, strain tub3, stronger effect = lower value 0.982 | S. cerevisiae deletion strains, locus YMR058W, strain fet3, stronger effect = lower value 0.993 | S. cerevisiae deletion strains, locus YMR078C, strain ctf18, stronger effect = lower value 0.975 | S. cerevisiae deletion strains, locus YMR125W, strain sto1, stronger effect = lower value 0.984 | S. cerevisiae deletion strains, locus YMR129W, stronger effect = lower value 0.983 | S. cerevisiae deletion strains, locus YMR205C, strain PFK2, stronger effect = lower value 0.974 | S. cerevisiae deletion strains, locus YMR223W, strain ubp8, stronger effect = lower value 0.993 | S. cerevisiae deletion strains, locus YMR231W, strain pep5, stronger effect = lower value 1 | S. cerevisiae deletion strains, locus YMR307W, strain GAS1, stronger effect = lower value 1.05 and 0.989 | S. cerevisiae deletion strains, locus YNL067W, strain RPL9B, stronger effect = lower value 0.953 | S. cerevisiae deletion strains, locus YNL071W, strain lat1, stronger effect = lower value 1 | S. cerevisiae deletion strains, locus YNL128W, strain TEP1, stronger effect = lower value 0.981 and 0.986 | S. cerevisiae deletion strains, locus YNL175C, strain NOP13, stronger effect = lower value 0.995 | S. cerevisiae deletion strains, locus YNL183C, strain NPR1, stronger effect = lower value 0.943 | S. cerevisiae deletion strains, locus YNL197C, strain WHI3, stronger effect = lower value 0.99 | S. cerevisiae deletion strains, locus YNL209W, strain ssb2, stronger effect = lower value 0.994 | S. cerevisiae deletion strains, locus YNL224C, strain SQS1, stronger effect = lower value 1 | S. cerevisiae deletion strains, locus YNL233W, strain BNI4, stronger effect = lower value 0.927 | S. cerevisiae deletion strains, locus YNL248C, strain rpa49, stronger effect = lower value 1 | S. cerevisiae deletion strains, locus YNL250W, strain rad50, stronger effect = lower value 0.999 | S. cerevisiae deletion strains, locus YNL271C, strain bni1, stronger effect = lower value 0.972 | S. cerevisiae deletion strains, locus YNL298W, strain CLA4, stronger effect = lower value 0.966 | S. cerevisiae deletion strains, locus YNL307C, strain MCK1, stronger effect = lower value 0.966 | S. cerevisiae deletion strains, locus YNL322C, strain KRE1 (second series), stronger effect = lower value 0.994 | S. cerevisiae deletion strains, locus YNL322C, strain KRE1, stronger effect = lower value 0.986 and 1.01 | S. cerevisiae deletion strains, locus YNR049C, strain mso1, stronger effect = lower value 0.99 | S. cerevisiae deletion strains, locus YNR052C, strain pop2, stronger effect = lower value 0.976 | S. cerevisiae deletion strains, locus YOL006C, strain TOP1, stronger effect = lower value 0.841 | S. cerevisiae deletion strains, locus YOL012C, strain htz1 1.03 | S. cerevisiae deletion strains, locus YOL147C, strain pex11, stronger effect = lower value 0.98 | S. cerevisiae deletion strains, locus YOR001W, strain rrp6, stronger effect = lower value 0.99 | S. cerevisiae deletion strains, locus YOR061W, strain CKA2, stronger effect = lower value 0.964 | S. cerevisiae deletion strains, locus YOR069W, strain VPS5, stronger effect = lower value 0.994 | S. cerevisiae deletion strains, locus YOR070C, strain gyp1, stronger effect = lower value 0.986 | S. cerevisiae deletion strains, locus YOR080W, strain dia2, stronger effect = lower value 0.991 | S. cerevisiae deletion strains, locus YOR083W, strain WHI5 (second series), stronger effect = lower value 0.991 | S. cerevisiae deletion strains, locus YOR083W, strain WHI5, stronger effect = lower value 0.986 | S. cerevisiae deletion strains, locus YOR106W, strain vam3, stronger effect = lower value 1.01 | S. cerevisiae deletion strains, locus YOR136W, strain idh2, stronger effect = lower value 0.977 | S. cerevisiae deletion strains, locus YOR144C, strain elg1, stronger effect = lower value 0.981 | S. cerevisiae deletion strains, locus YOR184W, strain ser1, stronger effect = lower value 0.951 | S. cerevisiae deletion strains, locus YOR231W, strain MKK1, stronger effect = lower value 1.06 | S. cerevisiae deletion strains, locus YOR265W, strain rbl2, stronger effect = lower value 1.01 | S. cerevisiae deletion strains, locus YOR270C, strain vph1, stronger effect = lower value 0.97 | S. cerevisiae deletion strains, locus YOR290C, strain snf2, stronger effect = lower value 0.954 | S. cerevisiae deletion strains, locus YOR316C, strain cot1, stronger effect = lower value 0.961 | S. cerevisiae deletion strains, locus YPL051W, strain arl3, stronger effect = lower value 0.993 | S. cerevisiae deletion strains, locus YPL055C, strain LGE1, stronger effect = lower value 0.879 | S. cerevisiae deletion strains, locus YPL078C, strain atp4, stronger effect = lower value 0.994 | S. cerevisiae deletion strains, locus YPL106C, strain sse1, stronger effect = lower value 0.991 | S. cerevisiae deletion strains, locus YPL240C, strain hsp82, stronger effect = lower value 0.978 | S. cerevisiae deletion strains, locus YPL241C, strain CIN2, stronger effect = lower value 1.01 | S. cerevisiae deletion strains, locus YPL256C, strain CLN2, stronger effect = lower value 1.03 | S. cerevisiae deletion strains, locus YPR119W, strain clb2, stronger effect = lower value 0.973 | S. cerevisiae deletion strains, locus YPR141C, strain kar3, stronger effect = lower value 0.973 | S. cerevisiae deletion strains, locus YPR163C, strain tif3, stronger effect = lower value 0.988 | S. cerevisiae deletion strains, locus YPR167C, strain met16, stronger effect = lower value 0.986 | S. cerevisiae deletion strains, strain wtn01, stronger effect = lower value 0.968 | S. cerevisiae strains, strain wild type, stronger effect = lower value 0.978
